Compounds with a hit are over-represented: about 4.1% of the library has one in this group of screens.
ALR H2O2 inh: inhibitors of human ALR sulfhydryl oxidase, primary screen, biochemical, H2O2 detection, HRP-luminol luminescence, single point; FAD-linked sulfhydryl oxidase ALR (Homo sapiens), P55789; purified ALR, DTT oxidation; inhibition, % (concentration not given with the values); 290,000 tested, 3.8% active;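 active = mean replicate inhibition above about 79%, with every replicate also reaching it, limit read from the data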
Target sequence (P55789 whole entry, looked up): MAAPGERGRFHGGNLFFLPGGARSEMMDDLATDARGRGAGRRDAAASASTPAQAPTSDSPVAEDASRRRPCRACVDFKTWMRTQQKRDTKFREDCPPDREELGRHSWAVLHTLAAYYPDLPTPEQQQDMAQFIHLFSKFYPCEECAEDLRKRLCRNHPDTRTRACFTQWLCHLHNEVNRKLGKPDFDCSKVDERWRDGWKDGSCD
IDE cell inh: human IDE inhibitors in live cells, primary screen, fluorescence polarization, HEK cells, FAbetaB substrate; Insulin-degrading enzyme (Homo sapiens), P14735; 320,000 tested, 0.41% active; FAbetaB cleavage; inhibition, % at 5.59 µM;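 active = percent inhibition above the average of all tested compounds plus 3 SD, set per screening campaign, cut at about 16% in these data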;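 note: IDE supplied by intact live HEK cells; FP after avidin binding of uncleaved biotin substrate so inhibition keeps polarization high; 0% = DMSO wells and 100% = 60 µM reference IDE inhibitor Ii1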
IDE act: human IDE activators in live cells, primary screen, fluorescence polarization, HEK cells, FAbeta-B substrate. FAbeta-B cleavage; 0% vehicle, 100% cell-free pure enzyme wells. activation, % at 5.96 µM. 340,000 tested, 0.073% active;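 active = activation above the mean of all tested compounds plus 3 SD, set per screening campaign, cut at about 17% in these data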
CaV13 FRET inh: Primary screen for inhibitors of IQ motif and Ca2+-dependent inactivation inhibitor domain binding in CACNA1D, Förster resonance energy transfer in living cells, … | inhibition, % at 12.3 µM | 340,000 tested, 0.098% active | HEK cells, CFP/YFP FRET ICDI-IQ, plate reader, 10 min; percent FRET-ratio fall versus neutral wells;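 active = mean replicate inhibition of at least 30% and at least 1% of replicates passing that level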;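 note: 0% = median of the neutral control wells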
PolyA inhibitor: polyadenylation inhibitors in yeast reporter cells, primary screen, luminescence, S. cerevisiae. AID 1875, 2009. S. cerevisiae SKY197-pL101 polyadenylation reporter, beta-gal luminescence; efflux-impaired pdr1/pdr3 knockout yeast; score 100 = 6 SD above DMSO. activity score, % at 12 µM. 300,000 tested, 0.02% active;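 active = lowest replicate activity score at least 50, where 100 means six control SD above control mean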;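 note: yeast exposed to compound for 9 h at 30 °C; higher score means more reporter readthrough which indicates perturbed polyadenylation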
PfM18AAP inh: PfM18AAP inhibitors, malaria aminopeptidase, primary screen, biochemical, QFRET, recombinant enzyme; M18 aspartyl aminopeptidase (Plasmodium falciparum 3D7); H-Glu-NHMec fluorogenic cleavage; inhibition, % at 7.35 µM; 290,000 tested, 1.2% active; AID 1822, 2009;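 active = inhibition above the campaign mean inhibition over all tested compounds plus 3 SD, cut at about 28% in these data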;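 note: 0% = plate median of test compound wells and 100% = 2 mM ZnCl2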
* = called active by the depositor; ? = inconclusive; . = no result shown.

SMILES	ALR H2O2 inh	IDE cell inh	IDE act	CaV13 FRET inh	PolyA inhibitor	PfM18AAP inh
Cc1ccc(OC(=O)CCC(=O)Nc2ccc(C)c(C)c2)cc1	-1	6	1	-4	1	.
CC(=O)Nc1ccc(NC(=O)CSc2cn(CC(=O)N3CCOCC3)c3ccccc23)cc1	99*	1	-4	-7	-26	3
OCCCc1nc2n(n1)C(c1cccs1)C=C(c1ccccc1)N2 (stereo unspecified)	29	78*	.	.	23	7
O=C(Nc1ccccc1)/C(=C\c1ccncc1)NC(=O)c1ccccc1	.	-5	7	-5	-1	2
COc1ccccc1C(=O)N1CCN(Cc2cccnc2)CC1	-8	2	-1	-3	4	-13
O=c1c2oc3ccccc3c2[nH]c(=S)n1-c1ccc(F)cc1	60	-2	-1	-14	6	8
O=C(N=C1SC2CS(=O)(=O)CC2N1c1ccccc1F)C1CCCCC1 (stereo unspecified)	-1	-1	2	-3	-6	2
COCCCNC(=O)CS(=O)Cc1nc(-c2ccccc2C)oc1C (stereo unspecified)	99*	6	-1	2	7	-1
Cc1cccc(Nc2nnc(SCC(=O)Nc3ccc(C(=O)O)cc3)s2)c1	94*	-1	1	-20	7	-14
Cc1nc2nc(NC(=O)c3ccco3)nn2c(C)c1Cl	-15	2	1	.	0	-1
CCC[C@H]1NC(=O)[C@H](C)N(C)C(=O)C(C)(C)C(=O)C(C)NC(=O)[C@H](Cc2ccc(OC)cc2)N(C)C(=O)[C@H](C(C)C)N(C)C(=O)CNC(=O)[C@H](CC(C)C)N(C)C(=O)CNC(=O)[C@H]([C@@H](C)CC)OC(=O)[C@H]1C (stereo partly specified)	.	4	.	.	.	.
Cc1[nH]c2ccc(C(=O)N3CCCC3)cc2c1C	90*	4	7	-8	10	6
CCC(=O)NN1CCc2cc3ccc(C)cc3nc21	-1	1	8	-19	-8	0
CCCC(C)c1nnc(NC(=O)CCS(=O)(=O)Cc2ccccc2)s1 (stereo unspecified)	-5	1	7	-7	7	29*
Cc1ccccc1C(=O)NC1CCCCN(C)C1=O (stereo unspecified)	.	.	.	-2	.	.
COc1cc(NC(=O)CSc2nc3[nH]ncc3c(=O)n2-c2ccccc2C)cc(OC)c1OC	-10	4	4	-3	9	15
COc1ccccc1Cc1c(-c2ccc(OC)c(OC)c2)nc2ccc(C)cn12	.	.	.	-9	.	.
O=C(C1CCC(Cn2c(=S)[nH]c3ccccc3c2=O)CC1)N1CCOCC1 (stereo unspecified)	83*	3	4	-4	-1	8
CC1CC(C)CN(C(=O)CCCn2c(=S)[nH]c3ccccc3c2=O)C1 (stereo unspecified)	96*	0	-6	-5	-14	0
O=c1c2ccccc2[nH]c2ccc(O)cc12	87*	-2	3	4	-7	-22
CCCCC(CC)C(=O)Nc1cccc(SC)c1 (stereo unspecified)	-5	1	2	-2	15	-9
COc1cc(/C=N\NC(=O)C2CC3C=CC2C3)ccc1O (stereo unspecified)	100*	9	-2	-3	-8	4
CCCCC1(C)OC(=O)C(=Cc2ccc(N(CC)CC)cc2)C(=O)O1 (stereo unspecified)	97*	5	4	-8	-4	-6
CCOC(=O)C1CCCN(S(=O)(=O)c2ccc(-c3cc(C)no3)s2)C1 (stereo unspecified)	-7	-1	8	-5	2	-5
COc1ccc2c(c1OC)C(=O)N1c3ccccc3N=C(c3ccc([N+](=O)[O-])cc3)CC21 (stereo unspecified)	97*	-4	-5	-16	.	24
SMILES	ALR H2O2 inh	IDE cell inh	IDE act	CaV13 FRET inh	PolyA inhibitor	PfM18AAP inh
Nc1cc(=O)[nH]c(SCC(=O)Nc2ccc(Br)cc2)n1	98*	8	-6	.	-4	3
COc1cc(N/N=C(\C)c2ccc(N)cc2)nc(-c2ccccc2)n1	98*	4	-4	-9	-25	6
COc1cc(/C=N/NS(=O)(=O)c2ccc(C)c([N+](=O)[O-])c2)ccc1O	99*	3	-2	1	-4	9
CC1(C)CC(=O)N(c2ccc(C#N)cc2)C(=O)C1	11	4	-3	-10	4	-1
Nc1ccccc1OCCOCCOCCOc1ccccc1N	97*	-3	-4	-6	0	5
C=CCNC(=S)N(C)[C@H]1C[C@H]2c3cc(-c4ccccc4C)ccc3CCN2C[C@H]1[C@H](C)O	.	.	.	-5	.	.
COc1ccc(N(C(=O)c2cccnc2)S(=O)(=O)c2cccs2)cc1	-11	4	0	-1	20	2
COCC(=O)NCCSc1c(C)[nH]c2ccccc12	86*	6	2	-6	7	4
Cc1c(N=Nc2ccc(O)cc2)c(=O)n(-c2ccccc2)n1C	1	3	2	5	-7	13
Cc1ccnc2nc(C(=O)OCC(=O)c3c[nH]c4ccccc34)nn12	-2	-3	0	-14	18	-7
Cc1cnc(-c2nc3ccccc3n2C(C(=O)NC(C)(C)C)c2cc3ccccc3o2)cn1 (stereo unspecified)	.	.	.	-4	.	.
COc1cc(OC)cc(C(=O)NCCSc2c[nH]c3ccccc23)c1	91*	1	-1	-5	2	7
CN(C)S(=O)(=O)c1cccc(NC(=S)Nc2ccc(Cl)cc2Cl)c1	99*	-4	2	-6	-10	-1
CCCCn1cnc2cc(NCc3cccc(OC)c3O)ccc21	33	-5	7	-4	-23	21
CCCCN(CCCC)C(=O)c1sc2nc(N3CCOCC3)c3c(c2c1N)CCCC3	.	9	.	-4	12	32*
CCNc1ccc(C(=O)O)cc1N	98*	6	3	-5	12	-11
COC(=O)CC1C(=O)NCCN1C(=O)CSc1nc2ccccc2s1 (stereo unspecified)	99*	-2	-1	-7	14	15
COc1ccc(C(=O)OCC(=O)NCCN2C(=O)CSC2=O)cc1[N+](=O)[O-]	2	4	6	-6	.	.
CN=c1scc(-c2ccccc2F)n1/N=C/c1ccc[nH]1	?	6	5	-44	-5	3
Cc1noc(C)c1CSc1nc2ccccc2[nH]1	99*	4	2	-2	21	3
